RGS4-Gao reg: human RGS4-Galphao interaction regulation; P09471; Multiplexed bead flow cytometry, RGS4-Galphao binding; actives lie on both sides; binding response (% of control), % at 10 µM; 220,000 compounds, 0.33% hits; AID 1415; in the data active means binding response below about 49% or above about 150%; inactive means in between;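 further: fluorescent Galphao activated with aluminum fluoride binding bead-coupled RGS4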
Target sequence (P09471 whole entry, looked up): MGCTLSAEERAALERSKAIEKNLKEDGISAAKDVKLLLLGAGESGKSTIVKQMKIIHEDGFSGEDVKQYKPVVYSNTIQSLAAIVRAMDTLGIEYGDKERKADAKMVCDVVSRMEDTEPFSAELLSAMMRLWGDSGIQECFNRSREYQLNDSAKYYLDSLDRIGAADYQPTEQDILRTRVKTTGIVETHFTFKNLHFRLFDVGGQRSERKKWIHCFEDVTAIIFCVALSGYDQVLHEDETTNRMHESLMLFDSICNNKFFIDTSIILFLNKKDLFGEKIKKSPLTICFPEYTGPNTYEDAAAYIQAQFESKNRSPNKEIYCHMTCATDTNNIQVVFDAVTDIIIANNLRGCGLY
GSH bead fluor: compound fluoresces at 488/530 nm on GSH beads; GSH beads flow cytometry, compound fluorescence 488/530 nm; hits give high values; fluorescence (KMESF) at 10 µM; AID 1776; 190,000 compounds, 0.25% hits; in the data active means fluorescence above about 89;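 further: glutathione beads carrying GST-tagged Bcl family fusion proteins plus one bare bead set; values are compound well signal with DMSO vehicle wells as background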
Avidin fluor: compound fluoresces at 488/530 nm on avidin beads; compound fluorescence 488/530 nm, flow cytometry; hits give high values; fluorescence (KMESF) at 10 µM; 220,000 compounds, 0.38% hits; AID 1775; in the data active means fluorescence above about 47
RGS8-Gao reg: human RGS8-Galphao interaction regulation; multiplexed bead flow cytometry, RGS8-Galphao binding; actives lie on both sides; response (percent of control binding), % at 10 µM; 220,000 compounds, 0.34% hits; AID 1423; in the data active means response below about 60% or above about 140%; inactive means in between;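 further: Galphao activated as the GDP aluminium fluoride complex binding bead-coupled RGS8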
RGS7-Gao: regulators of human RGS7-Galphao interaction | P09471 | AID 1439 | 220,000 compounds, 0.35% hits | Multiplexed bead flow cytometry, RGS7-Galphao binding; actives lie on both sides | binding response (% of control), % at 10 µM; in the data active means binding response below about 49% or above about 150%; inconclusive means no clear call, values can overlap the other calls; inactive means in between;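 further: fluorescent Galphao held in activated GDP-AlF4 state binding bead-coupled RGS7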
RGS16-Gao HTS: RGS16-Galphao interaction regulator (human) | binding response (% of control), % at 10 µM | AID 1441 | 220,000 compounds, 0.38% hits | bead-based flow cytometry RGS16-Galphao binding, fluorescence; actives lie on both sides | O15492+P09471; call rule not given here;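 further: Galphao activated by GDP with aluminum fluoride before binding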
An asterisk follows results filed as active; ? = inconclusive; . = not tested or not shown; [ ] = remark or other dose. In the library only some 1.2% were active in any assay of this set; here they are far more common.

SMILES	RGS4-Gao reg	GSH bead fluor	Avidin fluor	RGS8-Gao reg	RGS7-Gao	RGS16-Gao HTS
CC(=O)Oc1ccccc1-n1c(C)nc(=O)c(-c2ccccc2)c1C	100	.	4	100	?	100
O=C(Nc1ccc(Cl)cc1)NC1CCS(=O)(=O)C1 (stereo unspecified)	106	14	16	114	109	180
Cn1c(=O)[nH]c(=O)c2[nH]c(NCCCN3CCOCC3)nc21	109	26	48*	95	105	121
COc1ccc(Cl)cc1C(=O)Nc1nnn(C)n1	109	257*	6	112	107	133
O=C(c1ccc(Cl)cc1)c1oc2ccccc2c1CS(=O)(=O)c1ccccc1	104	30	11	105	104	109
O=C(NNC1=NCCC1)c1ccc(Br)cc1	115	261*	5	136	111	213
O=C1NC(N2CCOCC2)=N/C1=C/c1ccc2c(c1)OCO2	98	21	9	99	102	100
Cc1nn(C)c(C(=O)Nc2ccc(Cl)c([N+](=O)[O-])c2)c1Cl	104	21	3	108	101	116
COc1c(N2CCN(C(=S)NCc3ccccc3)C(C)C2)c(F)cc2c(=O)c(C(=O)O)cn(C3CC3)c12 (stereo unspecified)	105	35	55*	103	110	103
COC(=O)c1ccc(Cl)c(NC(=O)NC23CC4CC(CC(C4)C2)C3)c1	99	18	12	99	103	99
CCOC(=O)CCn1nc(-c2ccc(Cl)cc2)cc1N	100	36	48*	97	107	99
CC(C)C1C(c2ccccc2)NC(c2ccccc2)CC1(O)c1ccc(F)cc1 (stereo unspecified)	97	.	7	103	?	97
Cc1sc2nc(CN(C(=O)NC3CCCCC3)C3CCCC3)[nH]c(=O)c2c1C	129	16	56*	98	136	147
Cc1ccc(NC(CNS(=O)(=O)c2ccc(Cl)cc2)c2ccccc2)cc1 (stereo unspecified)	215*[activator]	13	121*	94	255*[activator]	124
CN(CC(=O)O)c1ccc(C(F)(F)F)cc1[N+](=O)[O-]	102	13	9	103	98	103
CCOC(=O)c1nn(-c2ccccc2)c(=O)cc1SC(C)CC (stereo unspecified)	110	32	100*	101	144	103
COc1ccc(NC(=O)N2CCOCC2)cc1OC	100	261*	6	101	101	89
O=[N+]([O-])c1cc2c(cc1/C=N/n1c(-c3ccccc3)n[nH]c1=S)OCO2	102	47	8	97	106	102
CN(CCc1cnn(C)c1)Cc1nc(CC2CC2)no1	95	13	0	98	95	98
CCCCSc1nc2c(cnn2-c2ccccc2)c(=O)n1N	101	17	61*	101	129	102
Cc1cccc(N(CC(=O)N/N=C/c2cc([N+](=O)[O-])ccc2Cl)S(C)(=O)=O)c1C	102	8	49*	100	105	100
COC(=O)c1sc2ccccc2c1N	98	17	7	102	98	104
COC(=O)C1=C(C)OC(N)=C(C#N)C1c1cc2cccc(C)c2nc1Cl (stereo unspecified)	100	22	12	105	98	105
CN(C)/C=C(\C#N)C(N)=C(C#N)C#N	97	9	9	98	?	98
CCOC(=O)CSc1nc2cc3c(cc2cc1C)OCO3	114	12	72*	98	140	97
SMILES	RGS4-Gao reg	GSH bead fluor	Avidin fluor	RGS8-Gao reg	RGS7-Gao	RGS16-Gao HTS
CS(=O)(=O)N(CC(=O)N1CCCC1)Cc1ccc(Cl)cc1	98	10	14	100	97	102
CS(=O)(=O)N(CC(=O)Nc1ccc2c(c1)OCCO2)Cc1ccccc1	101	55	7	101	98	98
CN(C)c1ccc(C2CC(c3ccccc3)=Nc3nc(-c4ccccc4)cn32)cc1 (stereo unspecified)	101	10	12	101	99	103
COc1cc(CN2CCN(c3cccc(C)c3C)CC2)cc(Br)c1O	102	272*	8	103	102	106
CCOC(=O)c1cc(-c2ccc(OC)cc2)nc2c1c(C)nn2CCC#N	103	11	56*	100	105	101
CCc1ccc(OCc2nnc(SCCN3CCOCC3)n2C)cc1	99	260*	9	103	104	106
Cc1nc(N2CCN(c3ccccc3)CC2)[nH]c(=O)c1CCC(C)C	100	15	11	101	?	96
CCn1c(CSc2nc3ccccc3s2)nnc1SCC(=O)c1ccc(O)c(O)c1	68	268*	4	76	67	65
CC(C)=CC(=O)OCC(=O)Nc1nc(C)c(Cl)cc1Cl	101	273*	8	102	101	108
CN(CC(=O)N1CCN(c2ncccn2)CC1)S(=O)(=O)c1ccc(Cl)cc1	107	14	9	104	97	103
O=C(CSc1cccc[n+]1[O-])Nc1ccc(N2CCOCC2)cc1	99	16	11	98	?	96
CC(C)c1cc(C(=O)N2CCCC(CCC(=O)NCc3ccccc3F)C2)n(C)n1 (stereo unspecified)	99	12	10	100	?	99
CC(C)Cn1c(N)c(C(=O)CSc2ncnc3sc4c(c23)CCCC4)c(=O)n(C)c1=O	101	101*	3	98	98	91
CCc1nnc(NC(=O)c2cc(S(=O)(=O)N3CCN(c4ccccc4)CC3)ccc2Cl)s1	104	61	14	101	100	101
COc1ccc(NS(=O)(=O)c2ccc3c(c2)CCO3)cc1	115	.	61*	95	?	99
CC(C)NC(=O)C(=O)NNC(=O)C12CC3CC(CC(C3)C1)C2	82	109*	7	89	101	73
Cn1c(-c2ccc(C=O)s2)nc2c3ccccc3c3ccccc3c21	99	55	11	94	100	101
CCOC(=O)Nc1c(C(=O)OC)[nH]c2cccc(OC)c12	122	28	57*	103	120	125
CCOC(=O)/C(=N\Nc1ccccc1)P(=O)(c1ccccc1)c1ccccc1	99	.	9	101	?	100
Cc1ccc(C(=O)Nc2onc(C)c2C#N)cc1	102	10	33	99	100	98
C=CCc1cccc(/C=N/NC(=O)c2ccccc2OC)c1O	96	11	5	98	97	96
O=c1oc2ccccc2c(O)c1/C=N/c1ccccn1	104	263*	6	103	104	89
CNS(=O)(=O)c1ccc(C)cc1	105	24	12	104	102	97
